# Assay results from PubChem BioAssay (NCATS).
# Inconclusive results are not listed. Unmarked numbers belong to inactive results. Activity calls are given as the source filed them. The call rests on the fitted dose curve.
# Molecular target: Peroxisome proliferator-activated receptor delta (Homo sapiens) (UniProt Q03181)
# Test: qHTS assay for small molecule agonists of peroxisome proliferator-activated receptor delta signaling (AID 588534);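 further: 0% = DMSO basal wells and 100% = positive control agonist at 10 µM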
# Settings: HEK293T PPARdelta-UAS-bla, beta-lactamase ratio, 18 h; series mostly up to 76.7 µM; activation: at the top concentration
# Outline: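 Titration series tested in agonist mode on beta-lactamase reporter cells; 18 hrs at 37 C after a 5 hr pre-incubation. Readout: CCF4 fluorescence, 2 hrs RT. Hill equation gives EC50 and maximal response.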
# Sequence of Peroxisome proliferator-activated receptor delta (Homo sapiens) (Q03181 whole entry, looked up): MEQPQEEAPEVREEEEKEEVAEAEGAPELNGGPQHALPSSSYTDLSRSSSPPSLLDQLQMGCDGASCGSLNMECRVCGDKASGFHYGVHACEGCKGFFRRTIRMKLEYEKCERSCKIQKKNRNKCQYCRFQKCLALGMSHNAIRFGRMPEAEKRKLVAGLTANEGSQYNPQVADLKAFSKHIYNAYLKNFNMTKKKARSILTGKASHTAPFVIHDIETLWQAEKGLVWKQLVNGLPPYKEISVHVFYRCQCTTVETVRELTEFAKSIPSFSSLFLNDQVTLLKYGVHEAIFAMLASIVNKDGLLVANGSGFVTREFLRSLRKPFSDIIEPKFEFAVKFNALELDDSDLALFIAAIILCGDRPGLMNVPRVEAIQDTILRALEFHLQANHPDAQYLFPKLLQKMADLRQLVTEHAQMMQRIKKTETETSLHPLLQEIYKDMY
Structure (SMILES),outcome,activation
O=C1OC(=O)c2c(Cl)c(Cl)c(Cl)c(Cl)c21,inactive,–
CCOCCOCC,–,10.5%
CCCC/C=C\CCCCCCCCO,–,-0.121%
O=C(O)c1ccc(Cl)c(Cl)c1,–,-1.89%
CC(=O)OC(C(=O)c1ccccc1)c1ccccc1 (stereo not drawn),–,-4.1%
CCCCCCCCCCCCc1ccccc1,–,7.07%
CCCC(C)CO (stereo not drawn),–,4.37%
CCCCCCCCCc1ccccc1,–,1.84%
COc1cc(Cl)c(OC)cc1N,–,4.26%
C(=C/c1ccccc1)/c1ccccc1,–,10.2%
Cc1ccc2oc(=O)ccc2c1,inactive,–
CCCCCCCCC1CO1 (stereo not drawn),–,6.12%
O=C(O)CNC(=O)c1ccc([N+](=O)[O-])cc1,–,-0.404%
O=C(O)C(Oc1ccc(Cl)cc1)Oc1ccc(Cl)cc1,–,-7.4%
O=[N+]([O-])c1cccc(Cl)c1Cl,inactive,–
C[C@]12CCC(=O)C=C1CC[C@@H]1[C@@H]2[C@@H](O)C[C@]2(C=O)[C@@H](C(=O)CO)CC[C@@H]12,–,-4.41%
CCCCN(CCO)CCCC,–,-0.441%
O=C1C=CCCC1,–,-2.17%
